# Shown are actives, neighbours in structure and some others; about 27% of the full set was active somewhere.
# CYP2C9 activ: increases human cytochrome P450 2C9 activity; P11712; recombinant CYP2C9, luciferin-H conversion, luminescence; active compounds read high; factor 1 = untreated enzyme, 0 = blocked; activation factor at 5 µM; 96,000 compounds, 1.4% hits; AID 1024;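 active = activation factor of 2 or more for CYP2C9 at a 5 µM dose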
# Target sequence (P11712 whole entry, looked up): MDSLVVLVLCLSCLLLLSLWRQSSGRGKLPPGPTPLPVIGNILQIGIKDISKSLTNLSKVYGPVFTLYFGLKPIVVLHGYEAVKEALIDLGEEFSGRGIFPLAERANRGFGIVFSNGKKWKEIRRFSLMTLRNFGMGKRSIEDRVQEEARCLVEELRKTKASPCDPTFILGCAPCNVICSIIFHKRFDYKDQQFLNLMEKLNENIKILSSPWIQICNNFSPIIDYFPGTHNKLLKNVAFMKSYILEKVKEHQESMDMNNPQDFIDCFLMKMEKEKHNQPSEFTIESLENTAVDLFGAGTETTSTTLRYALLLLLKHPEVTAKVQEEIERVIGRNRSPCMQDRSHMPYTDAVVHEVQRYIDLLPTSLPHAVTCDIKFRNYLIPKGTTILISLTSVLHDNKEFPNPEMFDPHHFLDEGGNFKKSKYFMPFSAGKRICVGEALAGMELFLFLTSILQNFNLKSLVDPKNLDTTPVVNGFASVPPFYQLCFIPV
# sEH activator: soluble epoxide hydrolase (human) activation | P34913 | purified human sEH enzymatic activity, activator screen | activation, % at 2 µM | 91,000 compounds, 0.04% hits | AID 717; in the data active = activation above about 37%
# sEH inhibitor: inhibitors of human soluble epoxide hydrolase; P34913; recombinant human sEH enzymatic activity assay; inhibition, % at 2 µM; 91,000 compounds, 0.34% hits; in the data active = inhibition above about 80%
# CYP2C9 inhib: blocks human cytochrome P450 2C9. AID 777. inhibition, % at 5 µM. 96,000 compounds, 20% hits. P11712. CYP2C9 Supersomes, luciferin-H conversion, luminescence;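 active = blocking of liver enzyme CYP2C9 beyond about 50% at 5 µM, limit read from the data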
# CYP2C19 inhib: human CYP2C19 inhibition. P33261. CYP2C19 Supersomes, luciferin-H EGE luminescence, 30 min. inhibition, % at 5 µM. 96,000 compounds, 21% hits;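 active = CYP2C19 inhibition above a set limit at 5 µM in the primary screen, cut at about 50% in these data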
# CYP2C19 act: cytochrome P450 2C19 (human) activation. recombinant CYP2C19, luciferin-H EGE luminescence; active compounds read high; 0 = fully inhibited enzyme, 1 = untreated enzyme. activation factor at 5 µM. 96,000 tested, under 10 active. AID 1025;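 active = activation factor of at least 2 at 5 µM in the primary screen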
# A number is an active result; - = inactive; . = no result given.
SMILES,CYP2C9 activ,sEH activator,sEH inhibitor,CYP2C9 inhib,CYP2C19 inhib,CYP2C19 act
CCOC(=O)COc1c(OC)cc(Cl)cc1C1Nc2ccccc2C(=O)N1c1ccc(F)cc1 (stereo unspecified),-,-,-,90.5,67.2,-
CC(C)n1c(CNC(=O)c2ccccc2)nc2ccccc21,-,.,.,-,86.0,-
O=Nc1c2nc3ccccc3n(O)c-2c2ccccc12,-,.,.,-,-,-
CCOC(=O)Cc1nnc(NC(=O)COc2ccc(C)cc2)s1,-,-,-,-,-,-
O=C(CSc1nnc(CN2CCOCC2)n1-c1ccccc1)Nc1ccc(Cl)cc1,.,-,-,.,.,.
COc1ccc(CCNC(=O)c2c(O)c3cccc4c3n(c2=O)CC4)cc1OC,-,.,.,72,55,-
COc1cccc(N2CC(O)=C(c3ccccc3)C2=N)c1,-,-,-,-,-,-
CCOC(=O)c1ccc(NC(=O)CSc2nccn2C)cc1,-,-,-,-,60.4,-
O=S(=O)(/C=C/c1ccccc1)N1CCN(c2ccccc2)CC1,-,-,-,-,-,-
O=C(Cn1nc(C(F)F)cc1C(F)F)N/N=C/c1ccc2c(c1)OCO2,-,-,-,-,-,-
Cn1c(SCC#N)nnc1-c1ccc2c(c1)OCO2,.,-,-,.,.,.
CC(C)(C)C(=O)COC(=O)CNC(=O)c1ccc(Oc2ccccc2)cc1,-,-,-,52.8,-,-
COc1cccc(NC(=O)c2oc3ccccc3c2NC(=O)C2CC2)c1,-,-,-,-,-,-
COc1ccc2[nH]c(=O)c(CNc3cccc(C)c3)cc2c1,-,-,-,-,82,-
CCOC(=O)N1CCC(N2C(=O)c3ccccc3C2Nc2ccc(Cl)cn2)CC1 (stereo unspecified),-,-,-,58,58,-
O=C(CN1CC(c2ccccc2)CC1=O)OCc1ccccc1F (stereo unspecified),-,-,-,56,88,-
Cc1ccc(NC(=O)CSc2nnc(C)n2-c2ccccc2)cc1,.,-,-,.,.,.
COc1ccc(-c2cc(C(=O)O)c3ccccc3n2)c(OC)c1,-,-,-,62,-,-
COc1ccc(-c2nnc(SCC(=O)Nc3cc(F)ccc3C)o2)cc1,-,.,.,-,54.2,-
Cc1ccc(C(=O)Nc2ccccc2C(=O)NC(C(=O)O)C(C)C)cc1 (stereo unspecified),.,-,-,.,.,.
Cc1cc(C)c(NC(=O)C2CSCCS2)c(C)c1 (stereo unspecified),.,-,-,.,.,.
COC(=O)c1ccc2c(=O)n(CCCCCC(=O)N3CCN(c4ccccc4)CC3)c(=O)[nH]c2c1,-,-,-,56,53,-
CCCCC(CC)C(=O)NCCCN1CCN(CCCNC(=O)C(CC)CCCC)CC1 (stereo unspecified),-,.,.,-,-,-
NC(=O)c1ccccc1N/C=C/C(=O)c1ccccc1,-,-,-,-,74,-
Cn1c(NCc2ccco2)nc2c1c(=O)n(Cc1ccc(Cl)c(Cl)c1)c(=O)n2C,-,.,.,69,60,-
SMILES,CYP2C9 activ,sEH activator,sEH inhibitor,CYP2C9 inhib,CYP2C19 inhib,CYP2C19 act
C=CCN1CCN(C(c2cc(OC)ccc2OC)c2nnnn2CC2CCCO2)CC1 (stereo unspecified),-,-,-,-,-,-
COc1ccc(Cn2c(C)c(C)c(C#N)c2NC(=O)Nc2ccc(Cl)cc2)cc1,-,-,-,-,-,-
COc1cccc(NC(=O)C2CCN(S(=O)(=O)c3ccc4c(c3)OCCO4)CC2)c1,-,-,-,-,-,-
O=C(Cc1ccc(Br)cc1)NC1CCCCC1,-,-,-,-,-,-
CCn1c(SCc2ccc(OC)cc2)nnc1-c1ccncc1,-,-,-,-,92,-
Cc1cc(C)cc(SCc2noc(C(=O)NC(C)C)c2C(=O)O)c1,-,-,-,70.2,-,-
CCOc1ccc(C(=O)CCc2nc3ccccc3s2)cc1,-,-,-,90.7,56.4,-
CC(=O)C1=C(C)NC(SCC(=O)c2ccc(Cl)c(Cl)c2)=C(C#N)C1c1ccco1 (stereo unspecified),-,.,.,93,77,-
O=C(Cc1cccc2ccccc12)N/N=C/c1ccc(Sc2nc3ccccc3s2)o1,-,-,-,75.9,-,-
COc1ccc(NC(=O)CCS(=O)(=O)c2ccc(OC)cc2)cc1,-,-,-,-,-,-
CCc1nc(N)c(C#N)c(-c2ccc(O)c(OC)c2)c1C,-,-,-,-,53.2,-
CN(C)S(=O)(=O)Oc1ccsc1C(=O)Nc1ccccc1Cl,-,-,-,66,79,-
Cc1noc(C)c1C(=O)OCC(=O)NC(c1ccccc1)c1ccccc1,-,.,.,-,-,-
CCOc1ccccc1NC(=O)CSc1nnc(Cc2cccn2C)n1-c1ccc(F)cc1,-,-,-,-,-,-
OCC(CO)(CO)N=Cc1cc(Br)ccc1O,-,-,-,-,-,-
CCCCS(=O)CC(COc1ccc(Cl)cc1)OC(=O)c1ccccc1 (stereo unspecified),-,-,-,80.4,95.4,-
CNC(=O)c1cc2c(=O)n3cccc(C)c3nc2n(C(C)C)c1=N,-,-,-,-,-,-
CCOC(=O)c1ccc(NC(=S)NCCc2ccccc2)cc1,-,-,-,66,-,-
COc1ccnc(NCc2cccc(C(F)(F)F)c2)c1C#N,-,-,-,-,54,-
CCC(c1nnnn1CCOC)N1CCN(Cc2ccccc2OC)CC1 (stereo unspecified),-,-,-,-,-,-
COc1ccc(NC(=O)Cn2c(=O)n(CC(=O)NCc3ccco3)c(=O)c3ccccc32)cc1OC,-,-,-,-,-,-
CCS(=O)(=O)NCCc1cc2c(OC)ccc(OC)c2[nH]c1=O,.,-,-,.,.,.
O=C(NCC1CCCO1)c1ccc(CS(=O)(=O)Cc2ccc(F)cc2)o1 (stereo unspecified),-,-,-,-,-,-
CC1CCN(S(=O)(=O)c2ccc(NC(=O)Cc3cccs3)cc2)CC1,-,-,-,-,-,-
CC1(C)OC(=O)C2(Cc3ccccc3N3CCCCC32)C(=O)O1 (stereo unspecified),-,-,-,-,61,-
SMILES,CYP2C9 activ,sEH activator,sEH inhibitor,CYP2C9 inhib,CYP2C19 inhib,CYP2C19 act
COc1ccccc1C/C(N)=N/OC(=O)c1ccc(C)c([N+](=O)[O-])c1,3.4,-,-,-,-,-
O=C(Nc1ccccc1-c1ccccc1)NC1CCN(CC(=O)N2CCOCC2)CC1,-,-,-,-,-,-
CCOC(=O)C1=C(C)NC(C)=C(C(=O)OCC)C1C(=O)OCC(=O)N1CCc2ccccc21,-,-,-,82,-,-
O=C(O)c1cccc(N2C(=O)c3cccnc3C2=O)c1,-,-,-,-,-,-
CCc1nc2c(C#N)c(-c3ccc(Cl)cc3)ccn2n1,-,-,-,-,-,-
O=C(O)CCN1C(=O)c2ccccc2C1=O,-,-,-,-,-,-
N#Cc1nc(COc2ccc(Cl)cc2)oc1N1CCCCCC1,-,.,.,97.0,89.1,-

# Source: PubChem BioAssay
